Bioassay records deposited in PubChem BioAssay by National Center for Advancing Translational Sciences (NCATS).
Hits are enriched below; roughly 7.7% of the tested compounds scored in any of these assays.
Sm TGR block – blocks Schistosoma mansoni thioredoxin glutathione reductase; Q962Y6; 360,000 compounds, 3% hits; Potency, µM (highest dose often 114 µM), without a hit: top-dose activity change, negative = inhibition, usual class: inhibitors; purified TGR, DTNB reduction, TNB absorbance 405 nm; further: potency means the concentration at half of the fitted maximal effect; nearly all actives have a fitted effect of over 60% in size
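First, TGR (20 nM dispensed) and NADPH were mixed with compound. Second, a 15 min room-temperature incubation followed. Third, further NADPH and then DTNB were added to start the reaction. Finally, TNB absorbance was monitored kinetically.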
Giardia FBPA inh – inhibitors of Giardia lamblia fructose-1,6-bisphosphate aldolase; A8B2U2; purified Giardia FBPA; Potency, µM (series often up to 59.6 µM), for inactives: at the top dose activity, negative = inhibition, usual class: inhibitors; 290,000 compounds, 0.71% hits; AID 2451; further: potency means the concentration at half of the fitted maximal effect; nearly all actives have a fitted effect of over 55% in size
Target sequence (A8B2U2 whole entry, looked up): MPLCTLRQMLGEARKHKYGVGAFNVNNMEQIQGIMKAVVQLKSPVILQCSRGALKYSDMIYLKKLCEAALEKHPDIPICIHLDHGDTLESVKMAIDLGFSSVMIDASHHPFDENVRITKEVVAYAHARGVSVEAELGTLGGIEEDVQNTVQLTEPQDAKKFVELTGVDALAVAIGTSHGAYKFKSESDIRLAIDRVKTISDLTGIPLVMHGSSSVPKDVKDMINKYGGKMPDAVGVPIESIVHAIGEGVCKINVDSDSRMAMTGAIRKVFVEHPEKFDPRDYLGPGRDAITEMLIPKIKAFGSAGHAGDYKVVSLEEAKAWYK
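Giardia FBPA (40 nM reagent) was preincubated 10 min at RT with compound (up to 57.5 uM final), then substrate plus GAPDH/TPI/NAD/arsenate coupling system with diaphorase/resazurin was added; resorufin fluorescence (525/598 nm) was read after 20 min.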
HCMV inh – human cytomegalovirus inhibition. activity change, negative = inhibition, % at 57.5 µM. HFF cells, HCMV-luciferase reporter, 72 h; stronger effect = lower value. 410,000 compounds, 4.5% hits. AID 1259415; in the data active means activity change below about -60%; inconclusive means no clear call, values can overlap the other calls; inactive means above about -39%
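Two-dose cell screen: HFF monolayers treated with compounds and infected with luciferase-expressing HCMV at 1 PFU/cell, 72 h at 37C, then lysed for luciferase measurement.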
Tb PYK inh – inhibitors of Trypanosoma brucei pyruvate kinase | Q57TT1 | TbPYK enzyme, Kinase-Glo Plus ATP luminescence, 45 min | Potency, µM (doses to about 76.8 µM), without a hit: at the top dose activity, negative = inhibition, usual class: inhibitors | 410,000 compounds, 0.12% hits | AID 624173; further: potency means the concentration at half of the fitted maximal effect; nearly all actives have a fitted effect of over 50% in size
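Screened from lowest to highest concentration, compounds were pinned into TbPYK/substrate mixtures, and ADP (130 uM final) was added. Plates sat at room temperature for 45 min prior to Kinase-Glo Plus detection by luminescence.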
FMDV antiviral – foot and mouth disease virus antiviral activity; 410,000 compounds, 1.2% hits; AID 1159524; Potency, µM (highest dose often 57.9 µM), without a hit: at the highest dose activity change, negative = inhibition, most hits filed as inhibitors; FMDV antiviral cell-based qHTS; calls by dose curve; tested in HEK293T cells; further: read-out not given here; potency means the concentration at half of the fitted maximal effect; nearly all actives have a fitted effect of over 45% in size
RE007 growth inh – less growth of the S. pombe RE007 Vpr strain; S. pombe RE007 Vpr strain, BacTiter-Glo ATP luminescence, 24 h; Potency, µM (titrated, usually from 92.2 µM), for the others: top-dose activity change, negative = less growth, hits mostly inhibitors; 360,000 compounds, 0.21% hits; AID 651644; active means well fitted falling curve with a large enough effect; inconclusive means small, poorly fitted or top-dose-only effect; inactive means no such curve, though single readings can be large or run the other way; further: potency means the concentration at half of the fitted maximal effect; nearly all actives have a fitted effect of over 50% in size
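Fission yeast RE007 carrying one integrated HIV-1 vpr copy, seeded at OD 0.01 in PMG+AL medium with 23 nL pinned compound. Grown 24 h at 30 degrees; viability read by BacTiter-Glo luminescence after 5 min.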
Numbers without * were called inactive; ? = inconclusive; . = no result shown; [ ] = another dose, or the depositor's remark. Unless noted, the call rests on the fitted dose curve; in most records, active means well fitted curve in the direction sought with a large enough effect; inconclusive means small, poorly fitted or top-dose-only effect, or another doubt; inactive means no such curve, though single readings can be large; an effect the other way counts as inactive or inconclusive. On the % scale 0 is the no-effect control and ±100 the full control effect.

SMILES	Sm TGR block	Giardia FBPA inh	HCMV inh	Tb PYK inh	FMDV antiviral	RE007 growth inh
Cc1cccc(N2C(=O)NC(=O)/C(=C\c3cccn3-c3ccc(Cl)cc3)C2=O)c1	-39%	2%	-102*	0%	10µM*	11%
CCOC(=O)C1Nc2ccc(C(F)(F)F)cc2C2c3ccccc3CC12 (stereo unspecified)	.	.	64	1%	28µM*	-17%
CC(C)(C)c1ccc(C(=O)Nc2sc3c(c2C(=O)O)CCC3)cc1	-14%	?	-76*	-6%	-19%	?
O=C(c1ccc(Cl)cc1)c1ccc(CN2C(=O)c3ccccc3C2=O)o1	-33%	3%	-13	-3%	-4%	-12%
Cc1nc2cnc(N3CCN(C)CC3)nc2n(C)c1=O	.	0%	.	.	-3%	.
Cc1nonc1CN(C)C(=O)CC1C(=O)NCCN1Cc1c(F)cccc1Cl (stereo unspecified)	5%	3%	-10	-9%	13%	-3%
COc1cc(C(=O)NCCOc2cc(C)ccc2C(C)C)cc(OC)c1OC	-12%	11%	-67*	3%	?	13%
C/C(=N\NC(=O)c1c(C)nc2ccccn12)c1ccccc1F	3%	.	-6	0%	6%	-9%
O=C(Nc1cccc2ncccc12)c1cc([N+](=O)[O-])ccc1Cl	0%	4%	-88*	3%	?	7%
CC(=O)Nc1ccc(S(=O)(=O)Nc2cccc3cccnc23)cc1	-10%	-7%	-83*	-12%	-12%	6%
CN(C)CC/C=C1\c2ccccc2Sc2cc(F)c(Cl)cc21	.	.	-65*	-2%	?	4%
COc1c(C=O)c2c(c(OC)c1OC)-c1ccc(OC)c(=O)cc1C(NC(C)=O)CC2 (stereo unspecified)	.	.	-68*	-8%	-6%	1%
CC(=O)N(CC(O)CN(C(C)=O)c1c(I)c(C(=O)NC[C@@H](O)CO)c(I)c(C(=O)NC[C@@H](O)CO)c1I)c1c(I)c(C(=O)NC[C@@H](O)CO)c(I)c(C(=O)NC[C@@H](O)CO)c1I	.	2%[21.7 µM]	.	-4%[33.2 µM]	.	.
CCCCOc1ccc(CNC(=O)C2CCCN(c3nnc(-n4c(C)ccc4C)s3)C2)cc1 (stereo unspecified)	-35%	.	-13	-1%	?	.
COC(=O)c1ccc(S(=O)(=O)NNC(=O)COc2ccc(C)cc2)cc1	-9%	3%	3	-8%	36%	23%
NC(=S)N/N=C/c1ccc(OC(=O)c2cccnc2)cc1	4%	?	0	29%	-6%	23%
c1ccc(-c2cn3nc4c(nc3n2)CCCC4)cc1	-15%	?	39	?	5.6µM*	?
Fc1cccc(Nc2nc(-c3ccncc3)nc3ccccc23)c1	5%	3%	73	-4%	25µM*	0%
Cn1c(=O)c2[nH]c(CCCCCCCCc3nc4ccccc4[nH]3)nc2n(C)c1=O	.	.	-91*	-2%	13µM*	-11%
COC1C(O)C(CO)OC1n1cnc2c(NC3CCCCC3)ncnc21 (stereo unspecified)	.	-3%	.	.	-12%	.
COc1ccc(CCNC(=O)/C=C/c2ccco2)cc1	10µM*	7%	23	?	3%	-9%
Cc1cnc(NC(=O)COc2cccc3c2OC(C)(C)C3)s1	10%	2%	-88*	-1%	-11%	-5%
O=C1c2ccccc2C(O)N1c1ccc(Cl)cc1 (stereo unspecified)	-1%	-1%	-10	-3%	22%	-10%
C/C(CCN1CCCc2nc(C)c(C)cc21)=N\O[C@@H](C)c1cc(-c2c(C)cc(C)cc2C)no1	.	1%[12.9 µM]	.	.	.	.
N#Cc1cc(C(=O)c2cc(Cl)ccc2O)cn(-c2ccccc2)c1=O	-6%	1%	-1	-4%	-20%	14%
c1ccc(COC2CCCN(Cc3nc(-c4cnccn4)no3)C2)nc1 (stereo unspecified)	?	-21%	-3	2%	-11%	18%
